GALK inh: qHTS Assay for Inhibitors of Human Galactokinase (GALK); P51570; Potency, µM (top dose mostly 57.5 µM), for the others: at the highest dose activity change, negative = inhibition, usual class: inhibitors; hit rate 0.007% among 270,000; Purified GALK, Kinase-Glo residual ATP luminescence; also: potency is read from the fitted curve at half-maximal effect
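Human GALK (5 nM) with 35 uM ATP and 100 uM galactose in 20 mM HEPES pH 8.0, 5 mM MgCl2, 60 mM NaCl, 1 mM DTT, 0.01% BSA. After 1 h at room temperature, leftover ATP was read by Kinase-Glo Plus luminescence.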
TrxR1 substrate: qHTS Assay for Substrates of Mammalian Selenoprotein Thioredoxin Reductase 1 (TrxR1): qHTS; AID 588456, 2011; purified TrxR1 substrate turnover, NADPH consumption readout; hit rate 0.01% among 390,000; Thioredoxin reductase 1, cytoplasmic (Rattus norvegicus), O89049; Potency, µM (series often up to 114 µM), for inactives: top-dose activity change, negative = substrate turnover; also: potency is read from the fitted curve at half-maximal effect; nearly all actives have a fitted effect of over 50% in size
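Rat TrxR1, dispensed at 90 nM, was prereduced with 400 uM NADPH (final) for 5 min at ~22 deg C, then incubated with compound 15 min before 400 uM selenite. A first-read NADPH fluorescence drop versus no-compound background flagged substrates.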
TrxR1 inh: qHTS Assay for Inhibitors of Mammalian Selenoprotein Thioredoxin Reductase 1 (TrxR1): qHTS | recombinant rTrxR1, NADPH fluorescence consumption, selenite substrate | AID 588453, 2011 | Potency, µM (series often up to 114 µM), for the others: top-dose activity change, negative = inhibition, actives largely listed as inhibitors | hit rate 1% among 390,000 | Thioredoxin reductase 1, cytoplasmic (Rattus norvegicus), O89049; also: potency is read from the fitted curve at half-maximal effect; nearly all actives have a fitted effect of over 65% in size
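Rat TrxR1 (90 nM in the dispensed reagent) was pre-reduced with 400 uM NADPH for 5 min at room temperature, then incubated with compound for 15 min. After 400 uM selenite was added, NADPH fluorescence (Ex 340/Em 450 nm) was followed for 8 min.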
PI4K2A inh: qHTS for small molecular inhibitors of PI4K2A; activity change, negative = inhibition, % at 76.9 µM; Phosphatidylinositol 4-kinase type 2-alpha (Homo sapiens), Q9BTU6; hit rate 0.13% among 420,000; purified PI4K2A, ADP-Glo luminescence, 1 h; hits give low values; in the data active = activity change below about -50%; inconclusive = mostly about -30% to -49%;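 also: -100% = wells without enzyme as full effect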
Target sequence (Q9BTU6 whole entry, looked up): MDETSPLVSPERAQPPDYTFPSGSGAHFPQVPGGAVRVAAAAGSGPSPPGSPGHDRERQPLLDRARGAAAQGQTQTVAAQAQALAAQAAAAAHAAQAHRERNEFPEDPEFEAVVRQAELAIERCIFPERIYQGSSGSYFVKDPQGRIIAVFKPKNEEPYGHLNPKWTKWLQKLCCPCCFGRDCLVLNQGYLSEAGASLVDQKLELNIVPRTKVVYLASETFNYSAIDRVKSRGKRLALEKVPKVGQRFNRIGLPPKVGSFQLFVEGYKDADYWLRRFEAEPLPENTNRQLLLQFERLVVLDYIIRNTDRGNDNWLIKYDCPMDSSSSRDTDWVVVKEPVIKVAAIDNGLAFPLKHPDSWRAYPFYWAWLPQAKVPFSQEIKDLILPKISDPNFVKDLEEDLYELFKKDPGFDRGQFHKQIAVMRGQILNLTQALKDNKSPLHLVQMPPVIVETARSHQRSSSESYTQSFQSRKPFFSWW
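In this quantitative HTS, ADP production by PI4K2A was quantified luminescently after 1 h at ambient temperature; 100 microM adenosine served as plate-quality control.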
* marks the source's active call; other numbers are inactive results; i = inactive; ? = inconclusive; / = no result shown; [ ] = dose if it differs, or a comment. Most compounds without a hit are left out; they make up all but 1.1% or so of the library. Unless noted, calls follow the shape of the dose curve; as a rule, active = well fitted curve in the direction sought with a large enough effect; inconclusive = small, poorly fitted or top-dose-only effect, or another doubt; inactive = no such curve, though single readings can be large; an effect the other way counts as inactive or inconclusive. Unless noted, % is scaled to controls: 0 for no effect and ±100 for the full control effect.

SMILES	GALK inh	TrxR1 substrate	TrxR1 inh	PI4K2A inh
CCOC(=O)CN1CCCC1=O	/	/	/	3.5
CCN(CC)C(=O)Cn1c(=O)n(-c2ccc(OC)cc2OC)c(=O)c2c(C)c(C(=O)N(CC)CC)sc21	/	6.8%[57.1 µM]	4.3%[57.1 µM]	-0.3
CC(C)(C)c1cc(C(=O)N/N=C/c2ccc(-c3ccccc3[N+](=O)[O-])o2)n[nH]1	-3.0%	-9.9%	?	0.9
Cc1cn([C@@H]2O[C@H](CO)[C@@H](O)[C@H]2F)c(=O)[nH]c1=O	/	/	/	1.1
Cc1cc(Sc2nnc(N)s2)c2ccccc2n1	0.9%	3.4%	8.91µM*	-0.8
Cc1c(OC(=O)c2ccc([N+](=O)[O-])cc2)c2c(c[n+]1C)COC(C)(C)OC2	-1.2%	0.4%	44.7µM*	-0.6
Cc1ccccc1Nc1nnc(-c2ccc(C)c(S(=O)(=O)N3CCCCC3)c2)c2ccccc12	/	8.9%	24.2%	1.1
Nc1ncnc2c1ncn2C1CCCC1	/	0.0%[57.1 µM]	-7.6%[57.1 µM]	-65.5*
Nc1c(Cl)cc(C=O)cc1Cl	/	-6.4%	-0.4%	/
CCOC(=O)N1CCN(Cc2ccc(O)c3ncccc23)CC1	11.3%	-0.5%[57.1 µM]	12.6µM*	-5.0
COc1cc(CN2CCN(S(=O)(=O)c3ccccc3)CC2)cc(OC)c1O	/	1.5%	20µM*	5.5
Cc1[nH]n(-c2ccccc2)c(=O)c1C(c1cc(Cl)ccc1O)c1c(C)[nH]n(-c2ccccc2)c1=O	/	-5.9%	?	-51.0*
CS(=O)(=O)c1ccc(C(=O)Nc2cc(S(C)(=O)=O)ccc2Cl)cc1	0.1%	-1.7%	?	8.2
COc1cc(-c2nc(S(=O)(=O)c3ccc(C)cc3)c(N(C)C)o2)cc(OC)c1OC	-2.9%	-5.4%[57.1 µM]	-23.0%[57.1 µM]	10.7
Cc1oc(-c2ccc(C(=O)Nc3cccc(C(F)(F)F)c3)cc2)nc1CSc1ccccc1	/	3.9%	9.9%	-1.4
CCOC(=O)C1=C(COC(=O)c2cc([N+](=O)[O-])ccc2Cl)NC(=O)NC1C (stereo not given)	/	/	/	6.6
Cc1ccc2cc(C3CC(c4ccco4)=NN3S(C)(=O)=O)c(Cl)nc2c1 (stereo not given)	-0.5%	-3.5%	79.4µM*	2.4
COc1ccc(/C=C2\CCC(C3CCCC3)C2=O)cc1 (stereo not given)	3.9%	6.3%[57.1 µM]	-1.5%[57.1 µM]	-12.4
COc1ccc2c(=O)c3c(=O)n(Cc4ccco4)c(-c4ccco4)nc3oc2c1	-1.8%	-2.3%	14.1µM*	-16.6
Cc1ccc(S(=O)(=O)c2nc(S(C)(=O)=O)sc2N2CCC(C)CC2)cc1	-0.3%	5.0%	12.6µM*	-2.0
COc1ccc(S(=O)(=O)Nc2cccc3c2O[C@H](CN(C)C(=O)Nc2ccc(C(F)(F)F)cc2)[C@@H](C)CN([C@H](C)CO)C3=O)cc1	/	-2.6%[57.1 µM]	12.3%	0.1
NCCCC(N)CC(=O)NCC1NC(=O)C(CO)NC(=O)C(N)CNC(=O)C(C2CCN=C(N)N2)NC(=O)C(=CNC(N)=O)NC1=O (stereo not given)	/	/	/	i
Cc1nc2cc(-c3ccccc3)sc2c(=O)n1N	?	3.3%	11.3%	-80.3*
CCCCCCCC/C=C/C(=O)O	/	/	/	3.2
CC(=O)c1c(C)c(C)c2n1CCn1c(C)ccc1-2	4.1%	0.7%	25.1µM*	4.8
SMILES	GALK inh	TrxR1 substrate	TrxR1 inh	PI4K2A inh
Cc1ccccc1-n1c(C)c(C#N)c(=O)c(-[n+]2ccccc2)c1[S-]	1.9%	14.3%	3.5%	-10.4
COc1ccc(C(=O)NC(Oc2ccccc2)C(Cl)(Cl)Cl)cc1 (stereo not given)	1.3%	-2.1%	11.2µM*	1.8
O=C(N/N=C/c1ccc(N2CCOCC2)o1)c1cccc(F)c1	-1.0%	-1.0%	11.2µM*	-1.9
CCn1ccnc1C(O)c1ccc(N(C)C)cc1 (stereo not given)	9.4%	12.9%[57.1 µM]	39.8µM*	1.0
CCCCc1cc(=O)oc2cc(C)cc(OC(C)C(=O)NC(Cc3c[nH]c4ccc(O)cc34)C(=O)O)c12 (stereo not given)	/	54.8%	-1.6%	-5.7
CCc1ccc(-c2nc(CS(=O)CC(=O)NCCc3ccc(C)cc3)c(C)o2)cc1 (stereo not given)	/	4.5%[57.1 µM]	-6.1%[57.1 µM]	-7.7
c1ccc(-c2onc(-c3ccco3)c2-c2ccc3c(c2)OCO3)cc1	/	8.2%	50.1µM*	-5.2
O=Cc1c(Cl)nc2ccccn2c1=O	-1.0%	21.3%	17.8µM*	-1.0

Compound activity (PubChem BioAssay)
